Most compounds without a hit are left out; they make up all but 4.6% or so of the library.
Peg3 promoter – Peg3 promoter-driven luciferase inhibitors, primary screen, cell-based, HeLa, luciferase luminescence. HeLa PEG-Prom luciferase reporter, overnight. 360,000 compounds, 1.7% hits. inhibition, % at 20 µM;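 active means inhibition of at least 50% at 20 µM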
KKLEB cytotox – cytotoxicity in KKLEB CF airway cells, primary screen, cytotoxicity control for CF NF-kB inhibitor project, cell-based, uHTS, fluorescence assay plates; AID 602141, 2011; KKLEB CF airway cells viability, ATPlite luminescence, overnight; stronger effect = lower value; cells stimulated with P. aeruginosa culture filtrate; activity change (cytotoxicity), % at 5 µM; 360,000 compounds, 0.36% hits;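 active means corrected activity change at or below -50% at 5 µM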
ABHD5 PLIN5 PPI – ABHD5-PLIN5 interaction inhibitors, primary screen, cell lysate, split luciferase complementation, luminescence | Perilipin-5 (Homo sapiens) + 1-acylglycerol-3-phosphate O-acyltransferase ABHD5 (Homo … | Split G. princeps luciferase complementation, 4 h | inhibition, % at 4 µM | 360,000 compounds, 0.78% hits | AID 602281, 2012;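 active means inhibition above the mean inhibition across every tested compound plus 3 SD, cut at about 22% in these data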
Mdm2 MdmX PPI – inhibitors of human Mdm2-MdmX association, primary screen, cell-based, luminescence, split luciferase, SaOS-2, uHTS. Protein Mdm4 (Homo sapiens) + E3 ubiquitin-protein ligase Mdm2 (Homo sapiens), …. SaOS-2 split-luciferase Mdm2/MdmX complementation. inhibition, % at 8 µM. 330,000 compounds, 3% hits;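 active means inhibition of at least 50% at 8 µM in the primary screen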
CF NFkB inh – inhibitors of PAF-induced NF-kB signaling, primary screen, cell-based, GFP fluorescence, uHTS | KKLEB NF-kB-GFP reporter, GFP fluorescence overnight | inhibition, % at 5 µM | 360,000 compounds, 0.86% hits | AID 588850, 2011;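 active means at least 50% inhibition at 5 µM, scaled per plate between neutral and stimulator controls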;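 further: PAF is a Pseudomonas aeruginosa culture filtrate used as stimulus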
HIF-2a inh – HIF-2a reporter inhibitors, primary screen, luminescence, 786-0 RCC cells; 786-0 RCC cells HIF-2a reporter, luciferase luminescence, overnight; inhibition, % at 18.8 µM; 360,000 compounds, 0.72% hits;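 active means inhibition of the luminescence signal of 40% or more relative to plate controls, in a single-dose primary screen at 18.75 µM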
Of the large screens only hits and unclear results are named; the others gave an inactive call.

CCN(C[C@H]1N[C@@](C)(C(=O)OC)[C@H]2C(=O)N(C)C(=O)[C@@H]12)C(=O)Nc1ccc(Cl)cc1	none
COCCCNc1nc2cc(OC)c(OC)cc2c2nc(-c3ccccc3)nn12	Peg3 promoter 54
Cc1oc(C(C)(C)C)cc1C(=O)NC1CCN(Cc2ccccc2)CC1	none
CCCC(C(=O)NC(C)(C)C)N(Cc1ccc(F)cc1)C(=O)c1snc(C(N)=O)c1N (stereo not drawn)	Peg3 promoter 97
O=C(O)c1ccc2noc(-c3ccccc3)c2c1	none
CC1CC2(C)C(=CC1=O)CCC1C2C(O)CC2(C)C1CCC2(O)C(=O)CO (stereo not drawn)	CF NFkB inh 67 (no result: Mdm2 MdmX PPI)
NC(=O)c1ccccc1N/C=C/C(=O)c1ccc(Cl)cc1Cl	KKLEB cytotox -65 (no result: Mdm2 MdmX PPI)
CCCCCc1c(CC)ncn1CCc1ccccc1OC	none (no result: Peg3 promoter, KKLEB cytotox, Mdm2 MdmX PPI, CF NFkB inh)
O=C(NC1CCCCCC1)c1ccc(Br)o1	none
CC(=O)Nc1ccc2nc(NC(=O)c3ccc([N+](=O)[O-])o3)sc2c1	CF NFkB inh 81
Cc1ccc(C(=O)NCCc2ccccc2)cc1	HIF-2a inh 54
C[C@@H](NC(=O)c1ncn2c1c(=O)[nH]c1ccc(Br)cc12)c1ccccc1	Peg3 promoter 79.1 (no result: Mdm2 MdmX PPI)
CC(=O)N1CCc2c(sc(NC(=O)c3ccc([N+](=O)[O-])o3)c2C#N)C1	Peg3 promoter 109.4, KKLEB cytotox -63.8, CF NFkB inh 98.2 (no result: Mdm2 MdmX PPI)
CCc1ccc(N=C2NC(=O)/C(=C/c3ccc(OCC(=O)O)c(OC)c3)S2)cc1	none
COc1ccccc1CNc1ncc(-c2ccc(F)cc2)n1C	none
Cc1cc(NC(=O)C(C)SCC(=O)N(C)CC(=O)Nc2ccc(F)cc2)no1 (stereo not drawn)	ABHD5 PLIN5 PPI 23
COC(=O)c1ccc2nc(NC(=O)C(C)(C)C)sc2c1	KKLEB cytotox -50
CCCCN1C(=O)N(C)C2NC(=S)NC21 (stereo not drawn)	none
Cc1ccc(-n2c(C)cc(C(=O)COC(=O)C3=NNC(=O)CC3)c2C)cc1	HIF-2a inh 50.2
Fc1ccc(-c2nnc(-c3ccc(Cl)cc3Cl)o2)cc1	KKLEB cytotox -55
O=C(COC(=O)c1ccc(Cl)nc1)NC1CCCc2ccccc21 (stereo not drawn)	none
CC(=O)OCC(=O)C1(O)CCC2C3CC(F)C4=CC(=O)CCC4(C)C3C(O)CC21C (stereo not drawn)	CF NFkB inh 76 (no result: Mdm2 MdmX PPI)
CCCN1CCC2(CC1)C(C#N)=C(N)Oc1c2sc2nc(C)cc(C)c12	none
O=C(CCCN1C(=O)/C(=C/c2ccccc2Cl)SC1=S)N1CCOCC1	HIF-2a inh 49
CCc1nc2c(OCc3ccc(C(F)(F)F)cc3)cccn2c1N(C)C(=O)c1ccc(C)cc1	none (no result: Mdm2 MdmX PPI)
CCC(CO)Oc1cc(NC(=O)c2cccc(Cl)c2)c2ncn(C(C)C)c2c1 (stereo not drawn)	none
Cc1cccc(OCCNC(=O)c2cccc(Oc3ccc(C(F)(F)F)cc3[N+](=O)[O-])c2)c1	none
CC(=O)c1ccc(NC(=O)C(C)Sc2nnc3ccccn23)cc1 (stereo not drawn)	none
Cc1ccc(-c2nc3cccnc3o2)cc1NC(=O)COc1ccc(C(C)(C)C)cc1	Peg3 promoter 57.7
COc1cc(NC(=O)c2ccc3c(=O)n(Cc4ccco4)c(=S)[nH]c3c2)cc(OC)c1OC	ABHD5 PLIN5 PPI 22
N#Cc1ccc(S(=O)(=O)N2CCCCC2c2cc(C(=O)NCc3cccnc3)no2)cc1 (stereo not drawn)	none (no result: Mdm2 MdmX PPI)
CCCOc1ccc(/C=C2/C(=O)ON=C2C)cc1Cl	Peg3 promoter 65
O=C(O)CCN1C(=O)/C(=C\c2cccc(Oc3ccccc3)c2)SC1=S	HIF-2a inh 72
CC1CC(C)CN(c2ncnc3c2cnn3-c2ccc(Cl)cc2)C1 (stereo not drawn)	none
O=C(O)c1cccc(N/N=C/c2cccnc2)c1	Peg3 promoter 58 (no result: Mdm2 MdmX PPI)
C(=C\c1nc(N2CCCC2)c2ccccc2n1)/c1ccccc1	Peg3 promoter 103
Cc1cccc(C(=O)N(C(=O)c2cccc(C)c2)N(C)C)c1	none (no result: Mdm2 MdmX PPI)

High-throughput results: PubChem BioAssay, several laboratories
